Measured values published in PubChem BioAssay.
The source made the active and inactive calls. Unless noted, no rule for the calls is given here.

Assays:
[1] = compound effects on lung adenocarcinoma cell viability – A549, calcein-AM fluorescence, 48 h, basal, profiling panel (AID 1162); details: higher = more signal; also: test concentration not given here
[2] = compound effects on differentiated 3T3-L1 adipocyte viability – cell-based, 3T3-L1 adipocytes, calcein-AM fluorescence, 48 h, basal, profiling panel (AID 1163); details: 3T3-L1 adipocytes viability, higher = more signal; also: test concentration not given here
[3] = compound effects on hepatocellular carcinoma cell viability – HepG2, calcein-AM fluorescence, 48 h, basal, profiling panel (AID 1164); details: higher = more signal; also: test concentration not given here
[4] = compound effects on multiple myeloma cell viability – MM1S, calcein-AM fluorescence, 48 h, basal, profiling panel (AID 1165); details: higher = more signal;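 also: viability of MM1S multiple myeloma cells under basal unstimulated conditions; test concentration not given here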
[5] = calcein-AM signal in unstimulated myeloma cells – cell-based, calcein-AM fluorescence, 48 h, PK04 Diversity Set, profiling panel (AID 1166); details: RPMI8226 myeloma viability, higher = more signal;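 also: cells grown under basal conditions without added stimulus; test concentration not given here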
[6] = JC-1 mitochondrial signal, unstimulated HepG2 cells – cell-based, JC-1 fluorescence, 24 h, 100 nL compound, profiling panel (AID 1167); details: HepG2 mitochondrial potential, higher = more signal; also: test concentration not given here
[7] = JC-1 mitochondrial signal, unstimulated adipocytes – cell-based, JC-1 fluorescence, 3T3-L1 adipocytes, 24 h, 100 nL compound, profiling panel (AID 1168); details: JC-1 mitochondrial fluorescence, higher = more signal, called active from +8 up or from −8 down; also: test concentration not given here
[8] = JC-1 mitochondrial signal, unstimulated myeloma cells – cell-based, JC-1 fluorescence, RPMI8226, 24 h, 100 nL compound, profiling panel (AID 1169); details: JC-1 mitochondrial potential fluorescence, higher = more signal; also: test concentration not given here
[9] = JC-1 mitochondrial signal, unstimulated MM1S myeloma – cell-based, JC-1 fluorescence, 24 h, 100 nL compound, profiling panel (AID 1170); details: MM1S mitochondrial potential, higher = more signal; also: test concentration not given here
[10] = resazurin metabolic signal in A549 cells – cell-based, resazurin fluorescence, 24 h, PK04 Diversity Set, profiling panel (AID 1171); details: A549 viability, higher = more signal, called active from +8 up or from −8 down; also: test concentration not given here
[11] = resazurin metabolic signal in HepG2 cells – cell-based, resazurin fluorescence, 24 h, PK04 Diversity Set, profiling panel (AID 1172); details: HepG2 viability, higher = more signal; also: test concentration not given here
[12] = budding yeast growth changes without added modifier – OD600, strain BY4716, 24 h, basal condition, primary screen (AID 1173); details: S. cerevisiae BY4716 growth, OD600, 24 h; higher = more signal, called active from +8 up or from −8 down
[13] = viability profiling in MM1S myeloma cells – cell-based, resazurin fluorescence, basal, 24 h, PK04 Diversity Set, profiling panel (AID 1174); details: higher = more signal, called active from +8 up or from −8 down; also: test concentration not given here
[14] = molecular target: Dihydroorotate dehydrogenase (quinone), mitochondrial (Plasmodium falciparum (isolate 3D7)) (UniProt Q08210); assay: inhibition of P. falciparum DHODH – biochemical, C-terminal His tag, absorbance 600 nm, primary screen (AID 1175); details: PfDHODH enzyme, DCIP absorbance 600 nm; higher = more signal, called active from +8 up or from −8 down;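 also: recombinant parasite enzyme with a five histidine tag at its C terminus; test concentration not given here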
Dihydroorotate dehydrogenase (quinone), mitochondrial (Plasmodium falciparum (isolate 3D7)), sequence (Q08210 whole entry, looked up): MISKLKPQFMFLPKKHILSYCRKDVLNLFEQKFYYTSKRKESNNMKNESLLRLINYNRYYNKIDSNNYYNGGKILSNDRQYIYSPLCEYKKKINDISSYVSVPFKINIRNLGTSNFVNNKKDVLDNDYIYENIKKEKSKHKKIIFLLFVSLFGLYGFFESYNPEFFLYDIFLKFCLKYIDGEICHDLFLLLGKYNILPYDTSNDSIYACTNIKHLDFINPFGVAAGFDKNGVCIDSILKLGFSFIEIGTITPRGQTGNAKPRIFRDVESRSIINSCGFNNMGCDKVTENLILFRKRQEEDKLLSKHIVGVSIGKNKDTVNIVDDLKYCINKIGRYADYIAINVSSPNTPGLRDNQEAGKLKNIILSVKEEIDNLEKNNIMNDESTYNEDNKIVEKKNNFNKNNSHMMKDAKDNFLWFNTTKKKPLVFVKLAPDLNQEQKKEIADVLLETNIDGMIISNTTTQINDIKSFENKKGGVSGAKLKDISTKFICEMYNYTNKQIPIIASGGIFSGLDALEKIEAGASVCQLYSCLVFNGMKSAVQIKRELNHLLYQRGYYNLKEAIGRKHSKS

[15] = inhibition of PAO1 biofilm formation – strain PAO1, LB-PBS medium, absorbance 600 nm, primary screen (AID 1176); also: test concentration not given here; details: P. aeruginosa PAO1 growth/biofilm, A600, 12 h; higher = more signal
[16] = growth modulation of vineyard yeast isolate – strain RM11-1a, OD600, basal, 24 h, primary screen (AID 1177);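 also: cultures grown under basal conditions with no added stressor; test concentration not given here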; details: S. cerevisiae RM11-1a growth, OD600, 24 h; higher = more signal, called active from +8 up or from −8 down
[17] = growth of efflux-deficient E. coli DRC39 – strain DRC39, OD650, 24 h, E. coli filamentation inducers, primary screen (AID 1178);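 also: growth measured as culture turbidity by optical density at 650 nm; test concentration not given here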; details: E. coli DRC39 acrAB, higher = more signal, called active from +8 up or from −8 down
[18] = growth of efflux-deficient E. coli DRC39 – strain DRC39, OD650, 48 h, E. coli filamentation inducers, primary screen (AID 1179);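 also: screen aims at cell division blockers that make cells filament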; details: E. coli DRC39 delta-acrAB growth, higher = more signal, called active from +8 up or from −8 down
[19] = viability profiling in RPMI8226 myeloma cells – cell-based, resazurin fluorescence, basal, 24 h, PK04 Diversity Set, profiling panel (AID 1180); details: higher = more signal;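 also: RPMI8826 multiple myeloma cell line at 5000 cells per well; test concentration not given here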
[20] = molecular target: E3 ubiquitin-protein ligase XIAP (Homo sapiens) (UniProt P98170); assay: small molecules binding XIAP protein – biophysical, small-molecule microarray, fluorescence 635 nm, primary screen (AID 1181); details: higher = more signal;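 also: score merges 667 nm emission and signal to noise over triplicate slides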
E3 ubiquitin-protein ligase XIAP (Homo sapiens), sequence (P98170 whole entry, looked up): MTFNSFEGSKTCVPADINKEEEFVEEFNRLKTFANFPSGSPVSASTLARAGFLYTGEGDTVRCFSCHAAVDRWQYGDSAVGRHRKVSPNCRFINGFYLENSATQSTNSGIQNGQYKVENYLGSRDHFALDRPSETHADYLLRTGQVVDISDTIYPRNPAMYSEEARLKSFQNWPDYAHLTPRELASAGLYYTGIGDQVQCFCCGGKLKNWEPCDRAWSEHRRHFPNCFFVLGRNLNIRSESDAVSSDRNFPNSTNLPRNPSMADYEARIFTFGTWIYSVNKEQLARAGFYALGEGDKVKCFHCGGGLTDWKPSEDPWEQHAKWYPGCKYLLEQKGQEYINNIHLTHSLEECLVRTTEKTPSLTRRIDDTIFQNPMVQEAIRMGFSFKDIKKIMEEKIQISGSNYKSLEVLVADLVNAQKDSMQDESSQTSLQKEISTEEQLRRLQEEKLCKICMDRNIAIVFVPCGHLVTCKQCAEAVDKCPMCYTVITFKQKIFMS

Row | Compound | z-score [1] | z-score [2] | z-score [3] | z-score [4] | z-score [5] | z-score [6] | z-score [7] | z-score [8] | z-score [9] | z-score [10] | z-score [11] | z-score [12] | z-score [13] | composite z-score [14] | z-score [15] | z-score [16] | z-score [17] | z-score [18] | z-score [19] | composite z-score [20]
1 | C=C(C(=O)CC[C@@H](OC(=O)c1cccnc1)c1cccc(OCCO)c1)C(C)C | 0.281 | 0.568 | 1.19 | -1.27 | -0.855 | -0.0539 | -0.227 (inactive) | -0.706 | -0.928 | 0.508 (inactive) | 0.38 | -0.58 (inactive) | -0.667 (inactive) | -1.33 (inactive) | 0.33 (inactive) | -1.3 (inactive) | 0.863 (inactive) | 0.816 (inactive) | -1.34 | 0.127
2 | CC(C)(C)OC(=O)CC[C@]1(C(N)=O)N=C(c2ccc(OCCCO)cc2)O[C@H]1c1ccccc1N=[N+]=[N-] | -0.263 | -0.251 | 0.934 | 0.381 | 0.882 | -0.445 | -0.109 (inactive) | -0.132 | -1 | 0.066 (inactive) | 0.551 | 0.0323 (inactive) | -0.446 (inactive) | 0.982 (inactive) | -0.0279 (inactive) | 0.979 (inactive) | 0.0489 (inactive) | 1.12 (inactive) | 0.596 | 0.333
3 | Cc1ccc(N2C(=O)c3ccccc3[C@@H](C(=O)NCCN3CCOCC3)[C@@H]2c2ccc(CO)cc2)nc1 | -0.619 | 0.112 | -0.45 | 0.128 | 0.0765 | -0.274 | 0.111 (inactive) | -0.171 | 0.235 | 0.444 (inactive) | 0.925 | 0.473 (inactive) | 0.544 (inactive) | 0.434 (inactive) | -0.618 (inactive) | 0.537 (inactive) | 0.193 (inactive) | 0.663 (inactive) | 0.547 | 0.0095
4 | C=C(C(=O)CC[C@@H](OC(=O)c1ccccc1-c1ccccc1C(=O)O)c1cccc(OCCO)c1)C(C)C | 0.811 | 0.647 | -0.474 | -0.305 | -0.637 | -1.12 | 1.01 (inactive) | -0.143 | 0.0602 | 1.33 (inactive) | 0.821 | -1.96 (inactive) | 1 (inactive) | -1.26 (inactive) | 0.661 (inactive) | -0.364 (inactive) | 0.546 (inactive) | 0.332 (inactive) | 1.82 | 0.112
5 | COCCOC(=O)N1C(=O)[C@@]2(c3cc(C#CCCO)ccc31)[C@H](c1ccc(O)cc1)N1[C@H](c3ccccc3)[C@H](c3ccccc3)OC(=O)[C@H]1[C@@H]2C(=O)NC[C@H](O)c1ccccc1 | 1.7 | 0.617 | 1.2 | 0.0034 | -0.409 | -0.424 | -1.55 (inactive) | -0.429 | -0.841 | 0.908 (inactive) | 1.63 | 0.597 (inactive) | 0.763 (inactive) | 0.612 (inactive) | 1.66 (inactive) | 1.06 (inactive) | 1.04 (inactive) | 1.67 (inactive) | 1.2 | 0.0256
6 | C[C@@]1([C@@H](NS(=O)(=O)c2cccc3cccnc23)c2ccc(-c3ccccc3)cc2)C[C@H]1C1CCCCC1 | -1 | -0.516 | -1.04 | -1.28 | -1.08 | -1.46 | -0.399 (inactive) | 0.698 | -1.72 | -0.892 (inactive) | -0.901 | 0.944 (inactive) | -2.58 (inactive) | -0.554 (inactive) | -0.0982 (inactive) | 0.368 (inactive) | -0.893 (inactive) | -0.882 (inactive) | -0.678 | 0.553
7 | C[C@]1(C(=O)NCC(F)(F)F)c2ccccc2C(=O)N(Cc2cc(C(F)(F)F)cc(C(F)(F)F)c2)[C@H]1c1ccc(CO)cc1 | 1.82 | 0.441 | 1.51 | 0.24 | 1.11 | 1.23 | 0.436 (inactive) | 0.412 | 0.0741 | 0.476 (inactive) | 0.373 | -0.234 (inactive) | 1.2 (inactive) | -0.954 (inactive) | 0.5 (inactive) | 0.507 (inactive) | 0.712 (inactive) | 0.827 (inactive) | 1.13 | -0.0099
8 | COCCCNC(=O)[C@@]1(c2ccc([N+](=O)[O-])cc2)CC(=O)N(C2CCCCC2)[C@@H]1c1ccc(CO)cc1I | 1.22 | 0.944 | 0.857 | -1.41 | -0.0154 | 2.88 | 0.802 (inactive) | 0.496 | 0.106 | 1.38 (inactive) | 0.545 | -0.24 (inactive) | 0.678 (inactive) | 0.219 (inactive) | 0.966 (inactive) | -0.251 (inactive) | 0.0675 (inactive) | -0.279 (inactive) | 1.16 | 0.0449
